# TrxR1 substrate: qHTS Assay for Substrates of Mammalian Selenoprotein Thioredoxin Reductase 1 (TrxR1): qHTS; Thioredoxin reductase 1, cytoplasmic (Rattus norvegicus), O89049; purified TrxR1 substrate turnover, NADPH consumption readout; Potency, µM (titrated, usually from 114 µM), for inactives: at the highest dose activity change, negative = substrate turnover; actives 0.01% (n = 390,000); also: potency is read from the fitted curve at half-maximal effect; % is scaled to controls: 0 for no effect and ±100 for the full control effect; nearly all actives have a fitted effect of over 50% in size
#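 Rat TrxR1, dispensed at 90 nM, was prereduced with 400 uM NADPH (final) for 5 min at ~22 deg C, then incubated with compound 15 min before 400 uM selenite. A first-read NADPH fluorescence drop versus no-compound background flagged substrates.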
# ClpP mod: qHTS Assay for Activators of ClpP; ATP-dependent Clp protease proteolytic subunit (Bacillus subtilis (strain 168)), P80244; purified B. subtilis ClpP, FRET peptide cleavage, 20 min; Potency, µM (top dose mostly 57.5 µM), without a hit: at the highest dose activity change, negative = active; actives 1.9% (n = 340,000); AID 651965, 2013; active = well fitted falling curve with a large enough effect; inconclusive = small, poorly fitted or top-dose-only effect; inactive = no such curve, though single readings can be large or run the other way; also: potency is read from the fitted curve at half-maximal effect; the source files actives as falling curves though it sought activators and does not explain the sign; nearly all actives have a fitted effect of over 65% in size
#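 FRET quenching reversal measured ClpP activation: 10 microg/mL B. subtilis ClpP at pH 8 with the FRET-FV decapeptide, read at 430 nm after 320 nm excitation. The 20-min minus 0-min signal was scaled between DMSO/no-enzyme wells and ADEP (5.8 microM final).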
# Anesthetic bind: qHTS Assay for Identification of Novel General Anesthetics; Ferritin light chain (Equus caballus), P02791; apoferritin/1-aminoanthracene competitive binding, fluorescence; Potency, µM (series often up to 77.5 µM), for the others: top-dose activity change, negative = displacement, hits mostly inhibitors; actives 0.074% (n = 350,000); also: potency is read from the fitted curve at half-maximal effect; % is scaled to controls: 0 for no effect and ±100 for the full control effect; nearly all actives have a fitted effect of over 20% in size
#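 Apoferritin-based anesthetic binding model; compound displacement of fluorescent 1-AMA measured as endpoint fluorescence after 10 minutes at room temperature, scaled to free-ligand and complex controls.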
# miR-21 act: qHTS Assay for Modulators of miRNAs and/orActivators of miR-21. HeLa miR-21 FLuc reporter, luciferase, 48 h. Potency, µM (highest dose often 38.3 µM), without a hit: at the highest dose activity change, positive = activation, most hits filed as activators. 340,000 tested, under 10 active. AID 2288, 2010;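 also: % of control where 0% means no effect; miR-21 action dims this reporter so a rising signal means less miR-21 action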
#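 Using DMEM plus 10% FBS, HeLa miR-21-FLuc cells are incubated with test compounds (final up to about 40uM) for 48 hours; firefly luciferase signal is then imaged following reagent-mediated lysis.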
# TrxR1 inh: qHTS Assay for Inhibitors of Mammalian Selenoprotein Thioredoxin Reductase 1 (TrxR1): qHTS; Thioredoxin reductase 1, cytoplasmic (Rattus norvegicus), O89049; recombinant rTrxR1, NADPH fluorescence consumption, selenite substrate; Potency, µM (highest dose often 114 µM), for inactives: at the highest dose activity change, negative = inhibition, actives largely listed as inhibitors; actives 1% (n = 390,000); AID 588453, 2011; also: potency is read from the fitted curve at half-maximal effect; % is scaled to controls: 0 for no effect and ±100 for the full control effect; nearly all actives have a fitted effect of over 65% in size
#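 Rat TrxR1 (90 nM in the dispensed reagent) was pre-reduced with 400 uM NADPH for 5 min at room temperature, then incubated with compound for 15 min. After 400 uM selenite was added, NADPH fluorescence (Ex 340/Em 450 nm) was followed for 8 min.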
# An asterisk follows results filed as active; ? = inconclusive; . = not tested or not shown; [ ] = another dose, or the depositor's remark. An excerpt weighted towards active compounds, which were near 2.5% of everything screened. Unless noted, calls follow the shape of the dose curve; as a rule, active = well fitted curve in the direction sought with a large enough effect; inconclusive = small, poorly fitted or top-dose-only effect, or another doubt; inactive = no such curve, though single readings can be large; an effect the other way counts as inactive or inconclusive.
SMILES,TrxR1 substrate,ClpP mod,Anesthetic bind,miR-21 act,TrxR1 inh
COc1ccc(CNC(=O)c2oc3c(c2C)-c2nn(Cc4ccc(Cl)cc4)cc2CC3)cc1,0%[11.4 µM],?,5%,0%,25%
CSCCC(NC(=O)c1ccco1)C(=O)O (configuration not stated),10%[57.1 µM],-1%,-6%,-2%,13%[57.1 µM]
COc1ccc(N(CC(=O)NCCc2ccccc2)S(=O)(=O)c2ccccc2)c(OC)c1,-1%,1%,1%,9%,8%
Cc1cccc(-n2ncc3c(N4CCCc5ccccc54)ncnc32)c1,9%,32µM*,94%,-18%,23%
CCCCNC(=O)CSC1=Nc2ccccc2C2=NC(CCC(=O)NCc3ccccc3OC)C(=O)N12 (configuration not stated),4%[57.1 µM],-27%,-5%,6%,18%[57.1 µM]
O=S(=O)(c1cccc(NC(=S)Nc2ccc(Br)cc2Cl)c1)N1CCOCC1,5%,-13%,?,-6%,18µM*
O=C(/C=C/c1ccccc1O)c1ccco1,8%[57.1 µM],1.6µM*,-21%,19%,-47%
Cc1cccc(N2CCN(c3ccc4cc(S(=O)(=O)N5CCC(C)CC5)ccc4n3)CC2C)c1 (configuration not stated),5%[57.1 µM],-4%,9%,1%,25%[57.1 µM]
O=C(CN1C(=O)COc2ccc(S(=O)(=O)N3CCCCCC3)cc21)N1CCN(c2ccc(Cl)cc2)CC1,4%,1%,4%,-3%,13%
Cc1ccccc1NC(=O)N1CCN(C(=O)c2ccco2)CC1,12%,-2%,-4%,-3%,40%
CCOC(=O)C1CCN(C(=O)Cn2nc(CC)n3c(cc4occc43)c2=O)CC1,-1%,-8%,-9%,-1%,5%
Cc1cnc(C(=O)OCC(=O)NC23CC4CC(CC(C4)C2)C3)cn1,3%,-2%,10µM*,-15%,21%
CCn1c(SCC(=O)N/N=C/C=C/c2ccco2)nc2ccccc21,-9%,-6%,?,1%,45µM*
O=c1[nH]c2ccccc2cc1-c1noc(-c2cccnc2)n1,68%,32µM*,-6%,-6%,19%
Cc1ccc(S(=O)(=O)N2CCN(c3nc(-c4cccs4)nc4cccnc34)CC2)cc1,2%,?,.,.,?
Cn1c(-c2ccccc2O)cc2ccccc21,12%[57.1 µM],16µM*,?,1%,11%[57.1 µM]
COc1ccc(/C=C(/C(=O)c2cccs2)N2C=CC=CC2=C(C#N)C#N)cc1,2%,-7%,-17%,?,0.11µM*
O=C(NCCc1ccc(Cl)cc1)C1CCN(Cc2cc3ccccc3n2Cc2ccccc2)CC1,-6%[57.1 µM],-18%,53%,?,5%[57.1 µM]
C=CCn1c(SCC(=O)NC2CCCC2)nnc1-c1ccncc1,2%,25µM*,0%,-2%,2%
Cc1ccc(/C=C2\CC(C)CC3=C2NC(=S)NC3c2ccc(C)cc2)cc1 (configuration not stated),-5%[0.0914 µM],.,-9%,-2%,-14%
CSCCC(NC(=O)c1occc1C)C(=O)O (configuration not stated),-2%,25µM*,-7%,-10%,6%
COCCCn1c(SCC(=O)Nc2ccccc2OC)nc2c(sc3ccccc32)c1=O,-5%[57.1 µM],0%,9%,21%,1%[57.1 µM]
O=C(Cn1nc(-c2ccccc2)ccc1=O)NCc1ccc(F)cc1Cl,-3%[57.1 µM],-14%,11µM*,-14%,7%[57.1 µM]
COC(=O)c1ccccc1NC(=O)N1CCN(C(=O)c2ccco2)CC1,31%,22µM*,2%,-13%,1%
Cc1ccc(Nc2nc(-c3c(C)nc4ccccn34)cs2)cc1,-1%,28µM*,-5%,28%,-8%
SMILES,TrxR1 substrate,ClpP mod,Anesthetic bind,miR-21 act,TrxR1 inh
CCOC(=O)CSC1=NC(=O)/C(=C\c2ccc(OC(C)=O)cc2)S1,-8%,1%,-19%,-25%,8.9µM*
CCOc1cc(CN2CCCCC2)ccc1OC,-7%,-2%,8%,-2%,-3%
O=C1[C@H](Cc2ccccc2)NC/C=C\C[C@H](c2ccc(Cl)cc2)N1Cc1ccc(Cl)cc1,-11%,-2%,.,.,-14%
Cc1ccc(S(=O)(=O)CCC(=O)Nc2cc(Cl)ccc2-n2cncn2)cc1,5%,.,.,.,13µM*
CC1=C(C(=O)Nc2cc(Cl)ccc2C)C2(CCCCC2)OC1=O,-5%,2%,-5%,2%,3%
O=C(O)Cc1csc(NC(=O)c2ccco2)n1,5%[57.1 µM],-2%,2%,-15%,6%
CCOC(=O)C1=C(CS(=O)(=O)c2ccc(F)c(C)c2)NC(=O)NC1c1ccccc1OC (configuration not stated),-16%,-4%,-16%,7%,-31%
O=C(CS(=O)c1ccc(C(F)(F)F)cc1[N+](=O)[O-])Oc1ccc(Cl)cc1 (configuration not stated),-12%,-2%,?,13%,50µM*
O=c1c(Cl)c(NCCCO)cnn1-c1nc2ccccc2[nH]1,-2%,-6%,-10%,?,3.5µM*
O=C(COc1ccc(F)cc1)c1c(O)cc(O)cc1O,-10%,0%,-2%,-31%,7.1µM*
O=C(Oc1ccc2c(=O)c(Cl)coc2c1)c1cccnc1,7%[57.1 µM],19%,46%,0%,13µM*
c1ccc(-c2nc3c(ccc4ccccc43)[nH]2)nc1,27%,28µM*,0%,-28%,-15%
Cc1ccc(-c2cc(C(=O)Nc3cc(C)on3)c3ccccc3n2)cc1,-5%,35µM*,2%,2%,-6%
COc1ccc(CNC(=O)c2c3c(nc4ccccc24)C(=O)N(C2CCCCC2)C3)cc1,-3%[57.1 µM],-3%,-5%,5%,3%[57.1 µM]
O=c1c(N2CCN(c3cccc(Cl)c3)CC2)csc2ccc(Cl)cc12,3%[57.1 µM],-11%,?,22%,10%[57.1 µM]
C=CCOc1ccccc1CN(C(=O)CCl)c1ccc2c(c1)OCO2,0%,.,-5%,28%,20µM*
CCOC(=O)N1CCN(S(=O)(=O)c2ccc(NC(C)=O)cc2)CC1,2%,1%,-2%,2%,31%
O=C(COC(=O)Cn1nnc2ccccc21)Nc1ccccc1Br,-8%,28µM*,-9%,-6%,-12%[57.1 µM]
Cn1c(-c2ccccc2)cc2ccccc21,18%[57.1 µM],2%,-1%,-4%,12%[57.1 µM]
